Compounds with a hit are over-represented: about 2.6% of the library has one in this group of screens.
GFP derepression: epigenetic modulators derepressing GFP locus in mouse cells; AID 597; Potency, µM (top dose mostly 46.1 µM), for inactives: at the highest dose GFP derepression (activation); 68,000 compounds, 0.09% hits; mouse C127i GFP locus derepression, cytometry, 30 h; also: % of control where 0% means no effect
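Locus derepression in mouse mammary C127i cells whose integrated CMV-GFP reporter is normally silent; GFP expression after 30 h compound treatment was quantified by counting fluorescent cells.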
UbGFP stabilizer: inhibits proteasome, raising ubiquitin-GFP reporter fluorescence | 67,000 tested, under 10 active | Ubiquitin-GFP reporter cells, proteasome inhibition, GFP fluorescence; response scale: untreated = 0%, 10 µM MG-132 = 100% | Potency, µM (highest dose often 45.9 µM), for the others: at the top dose activation (GFP accumulation), hits mostly activators; active = well fitted activation curve with a large enough effect, not every such curve was filed as active; inconclusive = small, poorly fitted or top-dose-only effect, or another doubt; inactive = no such curve, though single readings can be large or run the other way; also: potency is read from the fitted curve at half-maximal effect
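GFP accumulation read-out: laser plate cytometry counting ubiquitin(G76V)-GFP-expressing U2OS cells after 4 hr compound exposure at 37 °C. Titrations spanned 46 uM to 2.9 nM; 0% = basal, 100% = 10 uM MG-132; concentration-response curves fitted.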
HBB splice mod: hemoglobin beta splicing modulation | HBB splicing reporter cell assay, activation; EGFP reporter with mutant IVS2-654 intron; response scale: normalised to 500 nM splice-correcting PNA | Potency, µM (highest dose often 46.1 µM), inactives show top-dose activation, most hits filed as activators | 65,000 compounds, 0.06% hits | AID 925; also: potency is read from the fitted curve at half-maximal effect; 0% is about no effect
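HeLa cells stably expressing EGFP interrupted by mutant beta-globin intron 2 (IVS2-654), 500/well in 2% FCS. Treated with compound for 2 days at 37C. Splicing correction scored as total well GFP intensity (488 nm excitation, 500-520 nm emission); 500 nM antisense PNA served as control.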
Luciferase inh: firefly luciferase inhibition. P08659. purified firefly luciferase, luminescence, 8 min. Potency, µM (top dose mostly 57.1 µM), without a hit: at the top dose activity change, negative = inhibition, hits mostly inhibitors. 72,000 compounds, 2.2% hits; also: potency is read from the fitted curve at half-maximal effect; % is scaled to controls: 0 for no effect and ±100 for the full control effect; nearly all actives have a fitted effect of over 40% in size
Target sequence (P08659 whole entry, looked up): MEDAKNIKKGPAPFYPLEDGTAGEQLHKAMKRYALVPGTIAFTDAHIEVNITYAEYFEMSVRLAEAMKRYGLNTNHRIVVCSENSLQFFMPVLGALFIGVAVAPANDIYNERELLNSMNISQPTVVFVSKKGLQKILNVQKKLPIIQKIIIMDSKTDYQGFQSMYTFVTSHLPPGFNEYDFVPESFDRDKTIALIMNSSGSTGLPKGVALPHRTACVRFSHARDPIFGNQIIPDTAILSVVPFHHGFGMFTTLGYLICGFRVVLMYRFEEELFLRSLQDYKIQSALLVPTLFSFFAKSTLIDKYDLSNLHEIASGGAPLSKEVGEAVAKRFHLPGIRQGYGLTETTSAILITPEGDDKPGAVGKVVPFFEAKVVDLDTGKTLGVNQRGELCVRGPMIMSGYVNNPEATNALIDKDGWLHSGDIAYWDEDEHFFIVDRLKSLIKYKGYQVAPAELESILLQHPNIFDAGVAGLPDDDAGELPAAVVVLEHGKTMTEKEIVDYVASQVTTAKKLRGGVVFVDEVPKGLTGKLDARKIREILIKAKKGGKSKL
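Substrate buffer containing 10 uM ATP (pH 7.2 imidazole, Mg2+, KCl, detergent, BSA) is dispensed, compound pinned in, then luciferase/luciferin detector mix added. After 8 min at ambient temperature, light output is measured.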
Bst PK mod: alters activity of Bacillus stearothermophilus pyruvate kinase | purified pyruvate kinase, luminescence ATP production; ribose 5-phosphate activator present at AC10 | Potency, µM | 51,000 compounds, 1.2% hits | AID 361; in the data active = potency below about 11 µM; inconclusive = mostly about 12 µM to 25 µM;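 the screen sought inhibitors and activators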;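 also: potency is read from the fitted curve at half-maximal effect; scaled between full activation by ribose 5 phosphate and full inhibition by luteolin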
* = called active by the depositor; [ ] = remark or other dose. Unless noted, calls follow the shape of the dose curve; as a rule, active = well fitted curve in the direction sought with a large enough effect; inconclusive = small, poorly fitted or top-dose-only effect, or another doubt; inactive = no such curve, though single readings can be large; an effect the other way counts as inactive or inconclusive.

What do the screens show for `COc1cc(/C=c2\sc3nc(-c4ccncc4)nn3c2=O)ccc1OC(C)=O`?
GFP derepression: 2%; UbGFP stabilizer: -8%; HBB splice mod: -1%; Luciferase inh: 3.2µM*

Results for O=C(CSc1ncccc1-c1nc2ccccc2[nH]1)NCc1ccco1 ?
GFP derepression: 4%; UbGFP stabilizer: 2%; HBB splice mod: -2%; Luciferase inh: inconclusive

Results for CCc1c(-c2ccccc2)nc2nc(C)c(C)nn12 ?
GFP derepression: -7%; UbGFP stabilizer: -3%; HBB splice mod: 0%; Luciferase inh: -12%

What do the screens show for `COC(=O)Nc1ccc2[nH]cc(CCNC(C)=O)c2c1`?
GFP derepression: 1%; UbGFP stabilizer: -1%; Luciferase inh: -1%

How did C[C@@H]1Oc2ccc(C(=O)C[C@@H](C(=O)O)c3ccc4c(c3)OCO4)cc2O1 do in these assays?
GFP derepression: 14%[9.22 µM]; UbGFP stabilizer: -2%[9.17 µM]; HBB splice mod: 4%[9.22 µM]; Luciferase inh: 5%[11.4 µM]

Results for CCc1ccc(NC(=O)c2cc(C)on2)cc1 ?
GFP derepression: -3%; UbGFP stabilizer: 0%; HBB splice mod: 0%; Luciferase inh: 7.9µM*; Bst PK mod: inactive

How did CO/N=C(\C(=O)N[C@@H]1C(=O)N2C(C(=O)O)=C(CSc3nc(=O)c(O)nn3C)CS[C@@H]12)c1csc(N)n1 do in these assays?
GFP derepression: -2%; UbGFP stabilizer: -2%; HBB splice mod: 2%; Luciferase inh: 5%

Results for Cc1c(N=C/C=C/c2ccccc2)c(=O)n(-c2ccccc2)n1C ?
GFP derepression: -4%; UbGFP stabilizer: -9%; HBB splice mod: 0%; Luciferase inh: -5%

How did COc1ccc2c3c([nH]c2c1)[C@H]1C[C@@H]2[C@@H](C[C@@H](O)[C@H](OC)[C@H]2C(=O)O)CN1CC3 do in these assays?
GFP derepression: -3%[9.22 µM]; UbGFP stabilizer: -6%[9.17 µM]; HBB splice mod: 6%[9.22 µM]; Luciferase inh: 0%[11.4 µM]

How did CC1(C)Cc2c(sc3nc(-c4cccs4)n(N)c(=O)c23)CO1 do in these assays?
GFP derepression: 0%; UbGFP stabilizer: 1%; HBB splice mod: -1%[57.5 µM]; Luciferase inh: 13µM*; Bst PK mod: inactive

Results for COc1ccc(/C=N/c2nc3ccccc3n2C)cc1OC ?
GFP derepression: 3%; UbGFP stabilizer: inconclusive; HBB splice mod: 1%; Luciferase inh: 20µM*; Bst PK mod: inactive

Results for CCOc1ccc(-c2nc(C#N)c(N3CCN(C)CC3)o2)cc1 ?
GFP derepression: -1%; UbGFP stabilizer: 3%; HBB splice mod: -1%; Luciferase inh: 1%; Bst PK mod: inconclusive

Results for CCOC(=O)c1c(C)[nH]c(C(=O)CSc2ccccc2)c1C ?
GFP derepression: 0%; UbGFP stabilizer: 1%; HBB splice mod: -5%; Luciferase inh: 4µM*; Bst PK mod: inactive

What do the screens show for `C[C@@]1(C(NC(=O)c2ccccc2)c2ccc(-c3ccccc3)cc2)C[C@H]1C1CCCCC1` (some centres undefined)?
HBB splice mod: 2%

Results for COc1ccc2c(c1OC)C(=O)N1c3ccccc3COC21 (centres undefined) ?
GFP derepression: 0%; UbGFP stabilizer: 3%; HBB splice mod: 0%; Luciferase inh: 10µM*; Bst PK mod: inconclusive

What do the screens show for `Cc1ccc(NC(=O)c2ccccc2F)nc1`?
GFP derepression: 0%; UbGFP stabilizer: 0%; Luciferase inh: 25µM*; Bst PK mod: inactive

What do the screens show for `CC[C@H]1CN(C)[C@H]2Cc3c([nH]c4ccccc34)C(=O)C[C@H]1[C@H]2C(=O)OC`?
GFP derepression: -3%[9.22 µM]; UbGFP stabilizer: 2%[9.17 µM]; HBB splice mod: 3%[9.22 µM]; Luciferase inh: 1%[11.4 µM]

How did COc1ccc(-c2csc(NCc3ccco3)n2)cc1 do in these assays?
GFP derepression: 0%; UbGFP stabilizer: 6%; Luciferase inh: 5µM*; Bst PK mod: 4.6*

How did Cc1cccc(C(=O)O)c1C[C@H]1NCC[C@H]2c3ccccc3N[C@@H]12 do in these assays?
GFP derepression: -6%[9.22 µM]; UbGFP stabilizer: 6%[9.17 µM]; HBB splice mod: 0%[9.22 µM]; Luciferase inh: 1%[11.4 µM]

Results for Cn1c(SCC(=O)c2ccc3c(c2)OCO3)nnc1-c1ccccn1 ?
GFP derepression: 0%; UbGFP stabilizer: -5%; HBB splice mod: -1%; Luciferase inh: 1%; Bst PK mod: >57

What do the screens show for `COc1cc(OC)cc([C@H](CNc2ncnc3c2ncn3[C@@H]2O[C@@H](CO)[C@H](O)[C@@H]2O)c2ccccc2C)c1`?
GFP derepression: 0%; UbGFP stabilizer: -2%; HBB splice mod: 2%; Luciferase inh: -1%

How did COc1ccc(-c2nc3cnc(N4CCN(C)CC4)nc3n(Cc3cccc(OC)c3)c2=O)cc1 do in these assays?
GFP derepression: 0%[9.22 µM]; UbGFP stabilizer: -5%; HBB splice mod: 2%; Luciferase inh: 1%[11.4 µM]

Results for N#Cc1nc(-c2ccc(OCc3ccc(Cl)cc3)cc2)oc1N1CCC(C(N)=O)CC1 ?
GFP derepression: 4%; UbGFP stabilizer: -4%; HBB splice mod: 7%[0.369 µM]; Luciferase inh: 0%; Bst PK mod: 0.078*

How did Cc1ccc(SCc2cn3c(C)csc3n2)cc1 do in these assays?
GFP derepression: 2%; HBB splice mod: 4%[0.369 µM]; Luciferase inh: 16µM*

Results for COc1ccccc1CC(=O)NC1CC(C)(C)NC(C)(C)C1 ?
GFP derepression: -1%; UbGFP stabilizer: 0%; Luciferase inh: 0%; Bst PK mod: >57

What do the screens show for `COC(=O)c1ccc(NC(=O)c2ccccc2NS(C)(=O)=O)cc1`?
GFP derepression: 6%; UbGFP stabilizer: 1%; HBB splice mod: -2%; Luciferase inh: 16µM*

How did COc1ccc(-c2nn3c(-c4cccc(C)c4)nnc3s2)cc1OC do in these assays?
GFP derepression: 2%; UbGFP stabilizer: -1%; HBB splice mod: 2%[57.5 µM]; Luciferase inh: 0%; Bst PK mod: >57

Results for Cc1ccccc1-c1cncnc1NCc1cccs1 ?
GFP derepression: 0%[9.22 µM]; UbGFP stabilizer: -3%; HBB splice mod: -1%; Luciferase inh: 1%[2.29 µM]

How did C=CCSc1nncn1/N=C/c1ccc(OC)cc1 do in these assays?
GFP derepression: -3%; UbGFP stabilizer: 3%; HBB splice mod: 7%; Luciferase inh: 25µM*; Bst PK mod: inactive

How did CCc1c(C(=O)Nc2ccc(OC)c(Cl)c2)[nH]c(C)c1C(C)=O do in these assays?
GFP derepression: 4%; UbGFP stabilizer: 11%; HBB splice mod: -1%; Luciferase inh: -2%; Bst PK mod: 3.1*

How did Cc1cc(C)nc(Nc2ccc(N3CCOCC3)cc2)n1 do in these assays?
GFP derepression: 0%; UbGFP stabilizer: -9%; HBB splice mod: 5%; Luciferase inh: -29%

How did N#Cc1nc(-c2ccc(F)cc2)oc1N1CCCC1 do in these assays?
GFP derepression: 2%[20.6 µM]; Luciferase inh: 1%[25.5 µM]; Bst PK mod: 9.5*

What do the screens show for `Cc1cccnc1Nc1nc(-c2ccc(O)cc2O)cs1`?
GFP derepression: 1%; UbGFP stabilizer: -2%; HBB splice mod: -2%; Luciferase inh: 16µM*; Bst PK mod: 1.7*

Results for O=C(Nc1nc(-c2ccccc2)cs1)c1cccs1 ?
GFP derepression: -2%; UbGFP stabilizer: -12%; HBB splice mod: -1%[9.22 µM]; Luciferase inh: 13µM*

How did CCOC(=O)c1cnc2c(-c3ccccc3)cnn2c1N do in these assays?
GFP derepression: -2%; UbGFP stabilizer: -3%; Luciferase inh: 2.5µM*; Bst PK mod: 2.3*
